The values that follow come from PubChem BioAssay (NCATS).

Results filed as inconclusive are left out. Active and inactive are the calls of the source. The call rests on the fitted dose curve; in most records, active means well fitted inhibition curve with a large enough effect; inconclusive means small, poorly fitted or top-dose-only effect; inactive means flat fitted curve, though single readings scatter.

The nature of the assay: qHTS for Inhibitors of Plasmodium falciparum (7G8) proliferation (AID 504316). Further: nearly all actives have a fitted effect of over 65% in size. As to conditions: P. falciparum 7G8 in erythrocytes, SYBR Green DNA, 72 h; series mostly up to 6.7 µM. The source says: Plasmodium falciparum is a virulent malarial parasite that kills 1-2 million people worldwide each year. Malaria not only inflicts tremendous suffering and morbidity on the human population, but has dramatically influenced the course of civilization with profound sociological and economic implications (Shah, S. 2010). Transmitted by mosquitoes, the sporozoite form of the parasite enters the blood stream to infect hepatocytes, where they become merozoites that infect red blood cells (erythrocytes). Within erythrocytes, merozoites begin a […] cycle of growth and division, after which the parasite is released to infect new red blood cells. Gametocytes, which form within erythrocytes as well, circulate in the bloodstream and are ingested by the mosquito, thereby completing the life cycle (see CDC website). To profile malarial lines for differential chemical responses and to identify inhibitors of malarial growth, an assay that measures P. falciparum growth and replication within erythrocytes was employed. This assay uses a DNA binding fluorescent dye (SYBR Green) to detect parasite DNA following cell lysis. Because mature erythrocytes lack DNA, only Plasmodium-derived DNA is detected. The P. falciparum line cp250, derived from a malarial isolate from Cambodia, (Mu, J., et al. 2010) was added to the panel of lines, Dd2, HB3, 7G8 and GB4 in this study. Laboratory of Assay Development and Screening Technology [ADST] and NIH Chemical Genomics Center [NCGC] Boston University, Chemistry Department, Center for Chemical Methodology and Library Development [CMLD-BU] NIH National Institute of Allergy and Infectious Diseases [NIAID]
ADST Assay Protocol Summary: The 1536-well SYBR Green viability assay was based on the method of Bennett et al (2004) and described previously in 1536-well format (Yuan J., et al. 2009). For screening 3 ul culture medium was dispensed into 1536 well black clear bottom plates (Aurora Biotechnologies) using a Multidrop Combi (Thermo Fisher Scientific Inc.), 23 nL compounds in DMSO were added by a pin transfer (Cleveland, P.H. and Koutz, P.J, 2005) using a pin tool-based delivery system (Kalypsys), and 5 ul of erythrocytes infected with P. falciparum one of five lines (cp250, Dd2, HB3, 7G8 or GB4, 0.3% parasitemia, 2.5% hematocrit final concentration) were added. The plates were incubated at 37C in a humidified incubator in 5% CO2 for 72 h, and 2 ul lysis buffer (20 mM Tris HCl, 10 mM EDTA, 0.16% saponin, 1.6% triton X, 10X SYBR Green I (supplied as 10,000X final concentration by Invitrogen) was added to each well. The plates were mixed for 25 sec with gentle shaking and incubated overnight at room temperature in the dark. The following morning, fluorescence intensity at 485(14) nm excitation and 535(25) nm emission wavelengths was measured on an EnVision (Perkin Elmer) plate reader. Plate reads were normalized relative to the control inhibitor (0.29 uM artemisinin) and vehicle (DMSO) wells present on each plate and then corrected by an algorithm using vehicle-only control plates at the beginning and end of the compound plate stack. References Shah, S. (2010). The Fever: how malaria has ruled humankind for 500,000 years. New York, Sarah Crichton Books. CDC web site, http://www.cdc.gov/malaria/about/biology/index.html Mu, J., Myers, R.A., Jiang, H., Liu, S., Ricklefs, S., Waisberg, M., Chotivanich, K., Wilairatana, P., Krudsood, S., White, N.J., et Plasmodium falciparum genome-wide scans for positive selection, recombination hot spots and resistance to antimalarial drugs Nature Genetics 2010, 42, pp 268-271 Bennett TN, Paguio, M., Gligorijevic, B., Seudieu, C., Kosar, A. D., Davidson, E., and Roepe, P. D. Novel, rapid, and inexpensive cell-based quantification of antimalarial drug efficacy Antimicrobial Agents Chemother. 2004, 48(5): pp 1807-10 Yuan J, Johnson RL, Huang RL, Wichterman J, Jiang HY, Hayton K, Fidock DA, Wellems TE, Inglese J, Austin CP, Su XZ. […]
Turning to `COC(=O)[C@@]1(C=C[C@@H](C)[C@H](OC)c2ccccc2Br)[C@@H]2Oc3ccccc3[C@@H]21`, the outcome was inactive. In the case of `CCOC(=O)[C@@]12C3[C@@H](CCN3C(=O)N[C@@H]1c1ccccc1)[C@@H]2C` (stereo not given in full) it was “inactive”; in that of `CCC[C@]12CCN3C(=O)N[C@@H](c4ccccc4)[C@](C(=O)OCC)(C1)[C@H]32`, “inactive”; in that of `COC(=O)C1=C[C@H]([C@@H](C)[C@H](OC)c2ccccc2Br)[C@H]2[C@H]1c1ccccc1N2C`, “inactive”. `C=C1[C@@H]2CCN3C(=O)N[C@@H](c4ccccc4)[C@@]1(C(=O)OCC)C23` (stereo not given in full): the compound was called inactive. In the case of `CCOC(=O)[C@@]12[C@@H]3[C@@H](CCN3C(=O)N[C@H]1c1ccccc1)C2(C)C` it was “inactive”; in that of `COC(=O)[C@@]12Cc3ccccc3[C@H]1C[C@H](C)[C@@H](C)N2C(=O)C(F)(F)F`, “inactive”. As for `COC(=O)C1c2c(n(C)c3ccccc23)[C@H]2[C@@H](C)[C@H](OC)c3ccccc3[C@@H]12` (stereo not given in full), the compound was classed as inactive. Take `CC(=O)[C@]12C[C@@H]3CCCN(C(=O)N[C@@H]1c1ccccc1)[C@@H]32`: the call was inactive. The entry for `CC(=O)[C@]12C[C@]3(C)CCCN(C(=O)N[C@@H]1c1ccccc1)C32` (stereo not given in full) is “inactive”; for `COC(=O)C1=C2CCO[C@@H]2[C@H]2[C@@H](C)[C@H](OC)c3ccccc3[C@H]12` it is “inactive”. Regarding `COC(=O)C1=C2CCCO[C@H]2[C@@H]2[C@@H](C)[C@H](OC)c3ccccc3[C@@H]12`, the compound was called inactive. In the case of `CCOC(=O)[C@]12C[C@]3(C)CCCN(C(=O)N[C@@H]1c1ccccc1)[C@@H]32` it was “inactive”. The entry for `COC(=O)[C@@]1(C=C2c3ccccc3[C@@H](OC)[C@@H]2C)[C@@H]2Oc3ccccc3[C@@H]21` is “inactive”; for `CCOC(=O)[C@]12C[C@@H]3OCCN(C(=O)N[C@@H]1c1ccccc1)[C@@H]32` it is “inactive”. In the case of `CCOC(=O)[C@]12C[C@]3(OC)CCN(C(=O)N[C@@H]1c1ccccc1)[C@@H]32` it was “inactive”; in that of `COC(=O)C1(C)C2CC(C)C(c3ccccc32)N1C(=O)C(F)(F)F` (stereo not given), “inactive”; in that of `COC(=O)C1C2CC(C)C(c3ccccc32)N1C(=O)C(F)(F)F` (stereo not given), “inactive”. For `COC(=O)[C@]12C[C@@H]3CCN(C(=O)N[C@@H]1c1ccccc1)[C@@]32C`, the compound was classed as inactive. In the case of `COC(=O)C1=NN=C(C(=O)OC)[C@@]2(C)c3ccccc3NC12` (stereo not given in full) it was “inactive”; in that of `CCOC(=O)[C@]12C[C@@H]3CCN(C(=O)N(C(C)=O)[C@@H]1c1ccccc1)[C@@H]32`, “inactive”. Regarding `COC(=O)C1=C2CCO[C@H]2[C@@H]2[C@@H](C)[C@H](OC)c3ccccc3[C@@H]12`, the outcome was inactive. In the case of `CO[C@@H]1c2ccccc2[C@H]2C(C(=O)O)c3c(n(C)c4ccccc34)[C@H]2[C@H]1C` (stereo not given in full) it was “inactive”; in that of `CCOC(=O)[C@]12C[C@]3(C)CCN(C(=O)N[C@@H]1c1ccccc1)[C@@H]32`, “inactive”. The entry for `C=C(C)C(=O)CP(=O)(OCC)OCC` is “inactive”.
